# In PubChem BioAssay AID738 (SRMLSC, 2007):
# About 4,900 (5%) of roughly 98,000 compounds were called active. Cut-off read from the data, not from the text of the source: active = inhibition above about 30%; inactive = the rest. The entries come from a sample that favours actives as a whole.
# Assay: growth inhibition of yeast control strain, primary screen, counter-screen for post-Golgi transport modulator project (AID 738)
# Conditions: efflux-deficient yeast background strain, growth absorbance A615, 16 h; at 10 µM; active compounds read high
row,SMILES,inhibition
1,Cc1ccsc1-c1nc(CSCC(=O)NCCN2CCCC2)c(C)o1,34.5% (active)
2,COc1cccc(-c2nnc(SCCOc3ccc4c(C)cc(=O)oc4c3)o2)c1,7.69% (inactive)
3,CCOC(=O)C1=C(CN2CCc3ccccc32)NC(=O)NC1c1ccc(Cl)cc1 (stereo not drawn),40.8% (active)
4,CC(Sc1nc2ccccc2c(=O)n1Cc1ccco1)C(=O)c1ccccc1 (stereo not drawn),20.6% (inactive)
5,Cc1c(NC(=O)CCCOc2ccccc2)cccc1[N+](=O)[O-],2.57% (inactive)
6,CC1(C)Cc2ccccc2-c2nc(CN3CCOCC3)[nH]c(=O)c21,15.4% (inactive)
7,Cc1cc(C(=O)Nc2c(C)n(C)n(-c3ccccc3)c2=O)cs1,2.08% (inactive)
8,Cn1c(=O)c2c(ncn2CC(COCc2ccccc2Cl)OCc2ccccc2Cl)n(C)c1=O (stereo not drawn),8.65% (inactive)
9,COCCN(C(=O)c1ccco1)c1nnc(-c2ccc(OC)cc2)s1,10% (inactive)
10,COc1ccccc1-c1n[nH]c2c1[C@H](C)CC[C@H]2C(C)C,38% (active)
11,CCCCn1c(=S)[nH]c2cc(S(=O)(=O)N3CCCCC3)ccc21,6.51% (inactive)
12,Cc1ccc(S(=O)(=O)N2CCC(C(=O)NCC3CCCO3)CC2)cc1 (stereo not drawn),11.9% (inactive)
13,O=C1CC(NNc2ccccc2)C(=O)N1c1cccc(Cl)c1 (stereo not drawn),-2.74% (inactive)
14,CC(=O)c1cc2c(cc1NC(=O)CN1CCCCCC1)OCO2,5.16% (inactive)
15,O=C(Nc1cccc2ncccc12)c1ccc(-c2ccc(Cl)cc2Cl)o1,37.2% (active)
16,CS(=O)(=O)N1CCN(c2ccc(C(=O)NC3C4CC5CC(C4)CC3C5)cc2[N+](=O)[O-])CC1 (stereo not drawn),-2.2% (inactive)
17,O=C(CCN1C(=O)c2ccccc2C1=O)Nc1ccncc1,13.3% (inactive)
18,CC(C)NS(=O)(=O)c1ccc(OCC(=O)Nc2ccc3c(c2)OCCO3)cc1,3.4% (inactive)
19,CC(C)CC(=O)N/C(N)=N/c1nc2ccccc2s1,13.9% (inactive)
20,Cc1noc(C)c1CSCC(=O)Nc1nc2ccc(Oc3ccccc3)cc2s1,56.3% (active)
21,CCCCSc1[nH]c(=O)c(C(=O)OCC)cc1C#N,-5.6% (inactive)
22,CCCCCCC(=O)Nc1nc(C)c(-c2csc(Nc3cc(Cl)ccc3OC)n2)s1,0.3% (inactive)
23,CC(=O)c1cccc(NC(=O)Nc2ccc(C)cc2)c1,0.29% (inactive)
24,COc1ccc(-c2cc(C(F)(F)F)nc(NCc3cccnc3)n2)cc1,26.7% (inactive)
25,O=C(NCCc1ccccc1)/C(=C\c1ccc([N+](=O)[O-])cc1)NC(=O)c1ccccc1,3.12% (inactive)

row,SMILES,inhibition
1,O=S(=O)(O)c1nc2ccccc2n1Cc1ccc(Cl)cc1,2.95% (inactive)
2,CC(=O)Nc1ccc(N2C(=O)C3C4CC(=O)C(c5ccccc54)C3C2=O)cc1 (stereo not drawn),-8.39% (inactive)
3,COc1ccc(N2CCN(Cc3cc(=O)oc4ccc5ccccc5c34)CC2)cc1,31% (active)
4,COc1ccc(OCC(=O)N2CCN(C(=O)COc3ccccc3)CC2)cc1,-2.43% (inactive)
5,Cc1oc(-c2ccccc2F)nc1CS(=O)(=O)CC(=O)NCCCN(C)C1CCCCC1,13.5% (inactive)
6,O=[N+]([O-])c1cccc(-c2nnc3c4ccccc4c4ccccc4n23)c1,6.93% (inactive)
7,COc1ccccc1N1CCN(C(=O)c2cc3c(-c4ccc(Cl)cc4)nn(C)c3s2)CC1,16.3% (inactive)
8,COc1cc(C(=O)N2CCN(C/C=C/c3ccccc3)CC2)cc(OC)c1C,8.75% (inactive)
9,CCN(CC)c1ccc(/C=N/Nc2nc(C)cc(=O)[nH]2)cc1,-2.13% (inactive)
10,Cc1ccc(-c2ccnc3nc(Sc4ncc(C(F)(F)F)cc4Cl)nn23)cc1,36.2% (active)
11,CSCc1cc(N2CCOCC2)nc(SCc2ccc(Cl)cc2Cl)n1,7.94% (inactive)
12,O=C(NCN1CCN(CCO)CC1)c1cnccn1,-5.66% (inactive)
13,C=CCOc1c2ccc(C(=O)N(CC)c3ccc(OC)cc3)cc2nn1C,7.7% (inactive)
14,COc1ccc(-c2cc(C)nc3nc(N)nn23)cc1,5.75% (inactive)
15,CNS(=O)(=O)c1cnccc1N1CCN(c2cccc(C)c2)CC1,1.59% (inactive)
16,Cn1cnc([N+](=O)[O-])c1Sc1ccccc1,7.56% (inactive)
17,CC(C)(C)c1cc2cccnc2n1Cc1ccccc1,7.46% (inactive)
18,CC(=O)Nc1cc2ccc(OC(C)=O)cc2oc1=O,-1.59% (inactive)
19,CCn1c(SCC(=O)Nc2cc(C)c(Cl)cc2OC)nnc1-c1ccco1,26.5% (inactive)
20,Cc1cc2cc3c(cc2nc1SCC(=O)Nc1c(C)cccc1C)CCC3,13.7% (inactive)
21,O=C(CC(O)(C(F)(F)F)C(F)(F)F)Nc1ccc(Cl)c(Cl)c1,96.9% (active)
22,O=S(=O)(c1cnccc1N1CCN(/N=C/c2ccc(Br)cc2)CC1)N1CCCCC1,-4.38% (inactive)
23,Cc1ccc(Cl)cc1NC(=O)COC(=O)C1CCCCC1,-5.31% (inactive)
24,CCOC(=O)CSC1=C(C#N)C(c2ccco2)C(C(=O)OCc2ccccc2)=C(C)N1 (stereo not drawn),24.9% (inactive)
25,Cc1nn(C)c(Oc2ccccc2)c1[N+](=O)[O-],5.76% (inactive)

row,SMILES,inhibition
1,OC(COc1cccc2ccccc12)CN1CCN(c2ccccn2)CC1 (stereo not drawn),-6.3% (inactive)
2,Cc1ccc(C2CC(=O)NC(SCC(=O)OCc3ccccc3)=C2C#N)o1 (stereo not drawn),32% (active)
3,O=C1Nc2cc(Cl)c(Cl)cc2N(O)N1c1cc(Cl)cc(Cl)c1,33.2% (active)
4,Clc1ccc2c(c1)C1=C(C(c3ccncc3)O2)C(c2ccc(Br)cc2)n2ncnc2N1 (stereo not drawn),44.5% (active)
5,COc1ccc(CCN(C(=O)COc2ccccc2)c2nc(-c3ccccc3)cs2)cc1OC,4.48% (inactive)
6,Cc1ccc(NS(=O)(=O)c2c(C)[nH]c(=O)[nH]c2=O)cc1C,11.7% (inactive)
7,O=C(O)/C=C/C(=O)Nc1ccc(F)cc1F,11.5% (inactive)
8,CC1Cc2ccccc2N1CC(=O)Nc1ccc2c(c1)OC(F)(F)O2 (stereo not drawn),17.9% (inactive)
9,CC(=O)NNc1cc(=O)c2c(=O)n(C)c(=O)n(C)c2[nH]1,0.97% (inactive)
10,COc1ccccc1Oc1ccc(S(=O)(=O)Nc2cccnc2)cc1,0.59% (inactive)
11,COc1ccc(Cl)cc1C(=O)NCC#N,18.5% (inactive)
12,O=C(Nc1cccc2ncccc12)C(Cl)(Cl)Cl,8.77% (inactive)
13,C=CC[n+]1c(-c2ccc(C)cc2)csc1NNC(=O)Nc1ccccc1,40.7% (active)
14,CCCCCOC(=O)NCCOC(=O)Nc1ccc(C(=O)OCC)cc1,43% (active)
15,CCN(CC)c1ccc(NC(=O)c2ccc(Cl)nc2)cc1,17.1% (inactive)
16,COc1ccc(-n2nnnc2SCC(=O)Nc2ccccc2)cc1,2.21% (inactive)
17,Cc1cccc(C(=O)Nc2ccc(C(=O)/C=C/c3cccs3)cc2)c1,3.4% (inactive)
18,Clc1ccc(C2CC(c3cccs3)n3ncnc3N2)cc1Cl (stereo not drawn),43% (active)
19,N=c1oc2ccccc2cc1C(=O)N/N=C/c1ccccc1,-3.5% (inactive)
20,O=C1c2ccccc2C(=O)c2c1cccc2N1CCN(Cc2ccccc2)CC1,17.7% (inactive)
21,O=C(Nc1ccccc1C(F)(F)F)c1cc(-c2ccc(O)cc2)on1,2.42% (inactive)
22,Cc1ccc(-c2nc(C)sc2CC(=O)O)cc1,6.8% (inactive)
23,O=C1CSC(c2ccccc2)N1c1nc(-c2ccc(Cl)cc2Cl)cs1 (stereo not drawn),5.96% (inactive)
24,O=C1N(Cc2ccc3c(c2)OCO3)c2ccccc2C1(O)c1c[nH]c2ccccc12 (stereo not drawn),38.7% (active)
25,CCCOc1ccc2c3c(c(=O)oc2c1OCCC)CCC3,36.1% (active)

row,SMILES,inhibition
1,O=S(=O)(/N=C(/Nc1ccccn1)c1ccccc1)c1ccc(Cl)cc1,1.53% (inactive)
2,CCOC(=O)CSc1nnc(-c2ccncc2)o1,2.24% (inactive)
3,CCc1nc(Nc2ccc3nccnc3c2)c2oc3ccccc3c2n1,4.28% (inactive)
4,Cc1ccccc1C(=O)N1CCC(C(=O)Nc2ccc(S(=O)(=O)N(C)C(C)C)cc2)CC1,-2.28% (inactive)
5,COc1ccc(CCNC(=O)COC(=O)c2ccc[nH]c2=O)cc1,8.99% (inactive)
6,Clc1ccc(COn2c(-c3ccc(Cl)cc3Cl)nc3ncccc32)cc1,66.1% (active)
7,NC(=O)c1c(NC(=O)CSc2nnc(-c3ccco3)n2N)sc2c1CCCC2,-1.04% (inactive)
8,C=C(C)COc1ccc(-c2n[nH]c(C)c2-c2ccccc2)c(O)c1,34.8% (active)
9,Cc1cc(NC(=O)CN2CCCC(C)C2)n(-c2nc3ccccc3s2)n1 (stereo not drawn),19.3% (inactive)
10,CC(C)C(C)NC(=O)COc1ncnc2ccccc12 (stereo not drawn),27.4% (inactive)
11,CCCC(C(=O)NCc1ccco1)N(C(=O)CNS(=O)(=O)c1ccccc1)C1CCCC1 (stereo not drawn),-6.03% (inactive)
12,COCCOC(=O)C1=C(C)NC(=O)CC1c1cc2c(cc1Br)OCO2 (stereo not drawn),-3.67% (inactive)
13,O=C(Nc1ccccc1)O/N=C1\CCCCC1c1ccc([N+](=O)[O-])cc1[N+](=O)[O-] (stereo not drawn),47.9% (active)
14,O=c1onc(-c2cccs2)n1Cc1ccccc1,2.85% (inactive)
15,O=C(NCc1ccccn1)c1cc(-c2ccccc2Cl)on1,9.87% (inactive)
16,CCn1c(SCC(=O)Nc2ccc3c(c2)OCCO3)nc2c(c1=O)SC(C)C2 (stereo not drawn),6.57% (inactive)
17,CCCCN(CC)C(=O)CN(C)S(=O)(=O)c1cccc2nsnc12,7.72% (inactive)
18,C=CCn1c(Oc2ccc(C(=O)OC)cc2)nc2c1c(=O)n(C)c(=O)n2C,11.7% (inactive)
19,Nc1ccccc1SCc1cc([N+](=O)[O-])cc2c1OCOC2,13.6% (inactive)
20,Cc1cc(C)nc(SC(C)C(=O)N/N=C/c2cccs2)n1 (stereo not drawn),6.8% (inactive)
21,CN(C)c1ccc(/C=C2\NC(=S)N(Cc3ccccc3)C2=O)cc1,21% (inactive)
22,Cc1[nH]c2ccccc2c1C(=O)COC(=O)C(C)C,2.83% (inactive)
23,CC(Oc1ccc(Cl)cc1Cl)C(=O)/C=C/N(C)C (stereo not drawn),27.4% (inactive)
